Rows were chosen to be rich in hits. Some 2.7% of all compounds tested hit in one or more screens of this group.
ATXN viability: reduces viability in counter-screen for ATXN expression inhibitors. AID 651635. 0.49% of 400,000 active. S2 cells (HEK-293 line with an ATXN2-luciferase reporter) viability, CellTiter-Fluor protease fluorescence, 24 h. Potency, µM (highest dose often 56.7 µM), hits mostly cytotoxic; further: nearly all actives have a fitted effect of over 40% in size
TGFb SMAD3 inh: blocks TGF-b signaling; HepG2 CAGA-GFP TGF-b/SMAD3 reporter, GFP fluorescence, 18 h; TGF-beta stimulated, 500 pg/mL final; Potency, µM (doses to about 46.1 µM), without a hit: at the highest dose activity, negative = inhibition, actives largely listed as inhibitors; 1.2% of 410,000 active; further: on the % scale 0 is the no-effect control and ±100 the full control effect; nearly all actives have a fitted effect of over 65% in size
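HEPG2 CAGA-GFP, 1000 cells/well; 2 h settle, 37 C; cpd via pin tool; TGF-b 500 pg/mL final; 18 h, 37 C; GFP imaging ex488/em500-530; %Activity normalised to -TGF-b and +DMSO controls; CRC fit, curve class.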
ATXN2 expr inh: inhibitors of ATXN2 expression | Potency, µM (highest dose often 57 µM), without a hit: top-dose activity change, negative = inhibition, hits mostly inhibitors | HEK-293 ATXN2-luciferase reporter, luminescence, 24 h | 0.72% of 360,000 active; further: on the % scale 0 is the no-effect control and ±100 the full control effect; nearly all actives have a fitted effect of over 55% in size
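ATXN2-luciferase reporter cells (luciferase flanked by upstream and downstream ATXN2 gene portions) were treated 24 h at 37 °C with compounds at up to 57 uM. SteadyGlo luminescence gave expression; GF-AFC fluorescence gave viability.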
HepG2 tox: kills HepG2 cells in TGF-b inhibitor counter-screen. HepG2 CAGA-GFP viability, ATP luminescence, 18 h. Potency, µM (titrated, usually from 46.1 µM), without a hit: at the highest dose activity change, negative = cytotoxicity, actives largely listed as cytotoxic. AID 588856. 0.76% of 410,000 active
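CellTiter-Glo luminescence gave cytotoxicity after 18 hours at 37 degrees C. The cells were HepG2 CAGA-GFP in 1% FBS DMEM, stimulated with 500 pg/mL TGF-beta after compound addition. %Activity was normalised to no-cell wells (complete cell-killing) and DMSO (no toxicity), and curves were fitted and classified.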
ALOX12 inh: blocks human arachidonate 12S-lipoxygenase; P18054; purified 12hLO, xylenol orange hydroperoxide absorbance; Potency, µM (doses to about 108 µM), for inactives: top-dose activity change, negative = inhibition, most hits filed as inhibitors; 1.1% of 580,000 active; AID 1671190; further: on the % scale 0 is the no-effect control and ±100 the full control effect
Target sequence (P18054 whole entry, looked up): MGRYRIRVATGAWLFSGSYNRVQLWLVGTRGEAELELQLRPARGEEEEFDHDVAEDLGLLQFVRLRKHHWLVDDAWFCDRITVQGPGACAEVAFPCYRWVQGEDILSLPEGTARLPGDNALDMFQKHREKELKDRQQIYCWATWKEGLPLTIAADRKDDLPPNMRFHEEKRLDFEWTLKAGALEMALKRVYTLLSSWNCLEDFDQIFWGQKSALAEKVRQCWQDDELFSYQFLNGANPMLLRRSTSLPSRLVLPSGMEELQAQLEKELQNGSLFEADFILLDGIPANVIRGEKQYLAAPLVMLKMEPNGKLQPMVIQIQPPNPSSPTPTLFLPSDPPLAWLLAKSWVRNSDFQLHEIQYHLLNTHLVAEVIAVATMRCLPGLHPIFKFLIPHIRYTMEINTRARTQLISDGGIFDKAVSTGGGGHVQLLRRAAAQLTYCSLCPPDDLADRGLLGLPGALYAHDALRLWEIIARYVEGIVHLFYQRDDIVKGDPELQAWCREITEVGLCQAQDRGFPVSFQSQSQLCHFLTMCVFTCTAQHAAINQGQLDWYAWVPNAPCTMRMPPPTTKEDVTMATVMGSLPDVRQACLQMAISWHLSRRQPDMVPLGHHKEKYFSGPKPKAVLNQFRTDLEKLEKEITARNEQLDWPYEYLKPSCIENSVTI
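Hydroperoxide product was detected by ferrous iron/xylenol orange as the 573 to 405 nm absorbance ratio. Arachidonic acid at 40 uM (final) was turned over for 30 min at room temperature by 150 nM human 12hLO, pH 7.0 Hepes buffer, after 15 min compound preincubation.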
Active calls of the source: *; i = inactive; ? = inconclusive; . = no result shown; ! = not active in a repeat. The call rests on the fitted dose curve; in most records, active means well fitted curve in the direction sought with a large enough effect; inconclusive means small, poorly fitted or top-dose-only effect, or another doubt; inactive means no such curve, though single readings can be large; an effect the other way counts as inactive or inconclusive. Potency means the concentration at half of the fitted maximal effect.

SMILES	ATXN viability	TGFb SMAD3 inh	ATXN2 expr inh	HepG2 tox	ALOX12 inh
O=C(Nc1nc(C23CC4CC(CC(C4)C2)C3)cs1)c1cc(-c2ccncc2)nc2ccccc12	.	.	.	.	-38%
Cc1cc(Cl)ccc1C(O)c1ncc(-c2ccc3ccccc3c2)[nH]1 (configuration not stated)	?	?	5%	-70%	?
CCOC(=O)c1cc2c(ccn2C)n1CC(=O)N1CCCC(C)C1 (configuration not stated)	?	-5%	-6%	-15%	12%
COc1ccccc1Nc1nc(-c2cc(C)ccc2C)cs1	.	.	.	.	10µM*
C/C(=N/Nc1ccc(C(=O)O)cc1)c1ccc2c(c1)Nc1ccccc1S2	i	13%	38%	-23%	28µM*
CCCOc1ccc(NC(=O)CCC)c2cccnc12	.	.	.	.	0%
COc1cc(NC(=O)Cn2cccc2-c2nc(-c3ccc(F)cc3)no2)cc(OC)c1	.	.	.	.	-22%
COc1ccc(CN2CC(c3nc(Cc4cccnc4)no3)C2)c(OC)c1	.	.	.	.	39%
CCOC(=O)c1nn(-c2ccccc2)c(=O)c2c(N)scc12	i	-19%	-13%	-98%	35µM*
Cc1cc(C(Br)(Br)Br)nc2ccccc12	.	?	.	11µM*	.
CC(=O)C1=C(C)N(Cc2ccc(Cl)cc2)C(=S)NC1c1ccccc1 (configuration not stated)	.	.	.	.	45µM*
Cc1cc(C(=O)NC(=S)Nc2cccc(C(=O)O)c2C)ccc1[N+](=O)[O-]	?	3%	.	-6%	20µM*
O=C(CCOc1ccccc1)N(Cc1cccnc1)c1nc2c(Cl)cccc2s1	.	?	.	13µM*	-17%
COc1ccc(C(=O)c2sc(Nc3ccccc3)c(C(N)=O)c2N)cc1	.	.	.	.	16µM*
O=C(Cc1ccccc1)N1CCCC(c2nn(-c3ccc(Cl)cc3)c(=O)[nH]2)C1 (configuration not stated)	.	.	.	.	32µM*
CC(=O)C1=C(C)N(Cc2ccc(F)cc2)C(=S)NC1c1cccc(Br)c1 (configuration not stated)	.	.	.	.	40µM*
CS(=O)(=O)c1ccc(C(=O)OCC(=O)Nc2cccnc2Cl)cc1[N+](=O)[O-]	i	?	9%	-94%	.
CC[C@@H]1O[C@]2(C=C[C@@H]1C)C[C@H]1C[C@H](CC=C(C)[C@@H](O[C@@H]3C[C@H](OC)[C@H](O[C@@H]4C[C@H](OC)[C@H](O)[C@H](C)O4)[C@H](C)O3)[C@@H](C)C=CC=C3CO[C@@H]4[C@@H](O)C(C)=C[C@@H](C(=O)O1)[C@]34O)O2	16µM*	.	.	.	.
S=C(NNC(=S)Nc1ccccc1)Nc1ccccc1	i	-9%	34%	-3%	?
CC1CCc2c(sc(NC(=O)CSc3ncn[nH]3)c2C#N)C1 (configuration not stated)	i	-4%	0.34µM*	-36%	0%
Cc1ccc(S(=O)(=O)/N=C(/Nc2ccc([N+](=O)[O-])cc2[N+](=O)[O-])c2ccccc2)cc1	?	?	-12%	-16%	?
CC(=O)Nc1cc(NCC(=O)NC2(C#N)CCCCC2)ccc1F	.	.	.	.	-23%
O=C(NC(=S)NCc1ccc(-c2nc3ccccc3s2)cc1)c1ccco1	i	-43%	8%	-45%	11µM*
COc1cccc(-c2cnc3c(NC=O)cc(-c4ccoc4)cn23)c1	?	?	-9%	-1%	?
COc1cc(F)ccc1-c1ccc(=O)n(Cc2c(F)cccc2Cl)n1	.	.	.	.	-19%
SMILES	ATXN viability	TGFb SMAD3 inh	ATXN2 expr inh	HepG2 tox	ALOX12 inh
CCOC(=O)N1CCN(Cc2nc3cc(NC(=O)CC)ccc3n2C(C)C)CC1	.	8.9µM*	.	-23%	-1%
O=C(Nc1cc(Cl)cc(Cl)c1)C1CC(=O)N(C2CCCC2)C1 (configuration not stated)	i	?	-13%	10µM*	-28%
c1ccc2oc(-c3csc(NCC4CCCO4)n3)cc2c1 (configuration not stated)	i	-21%	60%	1%	?
CC1(C)Cc2c(c(N3CCOCC3)nc3sc(C(=O)Nc4ccc(Cl)cc4)c(N)c23)CO1	i	-7%	-10%	-6%	2.8µM*!
Cc1nc2ccc(C(=O)OCC(=O)NC3CCCC3)cc2nc1C	.	.	.	.	28%
CSc1ccc(/C=N/Nc2ccc(F)cc2F)cc1	.	.	.	.	1.8µM*
O=[N+]([O-])c1ccc(N2CCCC2)nc1N1CCCC1	i	5%	-3%	1%	?
O=C(c1cccs1)N(Cc1cccnc1)c1nc2c(Cl)cccc2s1	.	18µM*	.	-42%	-11%
O=C(NCC(Cl)c1ccc2ccccc2c1)c1c(F)cccc1F (configuration not stated)	i	-14%	6%	-3%	35µM*
CN1CCN(CCCNC(=O)c2ccc(/C=C3\Oc4ccccc4N(Cc4ccccc4F)C3=O)cc2)CC1	20µM*	18µM*	.	-106%	-22%
COc1ccc(/C=C/C(=O)c2ccc(O)c(CCCl)c2)cc1C	.	.	.	.	32µM*

Compound activity (PubChem)
